In PubChem BioAssay AID720690 (Broad Institute, 2013):
Results with a measured potency or affinity are listed apart. Activity calls are given as the source filed them.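 The calls were made as follows: active = every repeat run showing a signal drop whose fitted half-maximal concentration is at most twice the top tested concentration; inconclusive = repeat runs disagree, or flat partial drop, or poor fit; inactive = the rest.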

Assay: general mammalian cell viability loss – activator set, cherry-pick, cytotoxicity control for miR-122 modulator project, dose response (AID 720690)
Details: HEK293T viability, CellTiter-Glo luminescence, 48 h; series mostly up to 26 µM

Row | Structure (SMILES) | outcome
1 | CN1C(=O)c2cc(NC(=O)c3cccc(F)c3)ccc2OC[C@H]2O[C@@H](CC(=O)O)CC[C@H]21 | inactive
2 | Cc1ccc(-c2nc(C(Cl)Cl)c3ccccc3n2)cc1 | inactive
3 | COc1cccc(-c2ccc3c(c2)O[C@H](CN(C)C(=O)C2CCOCC2)[C@H](C)CN([C@H](C)CO)S3(=O)=O)c1 | inactive
4 | O=C(C1CC1)N(CCN(C(=O)C1CC1)c1ccccc1)c1ccccc1 | inactive
5 | COC(=O)c1c(N)nc(C)n1-c1ccc(OC)cc1 | inactive
6 | COCCN(C[C@@H]1[C@@H](c2ccccc2)[C@H](CO)N1C(=O)C1CCC1)C(C)=O | inactive
7 | O=C(CN1CCOCC1)NC[C@@H]1N[C@@H](CO)[C@@H]1c1ccc(-c2ccccc2)cc1 | inactive
8 | Cc1cc(C(F)F)n2ncc(C(=O)NCCc3ccccc3Cl)c2n1 | inactive
9 | COC(=O)C[C@@H]1CC[C@@H]2[C@H](COc3ccc(NC(=O)c4ccc(F)c(F)c4)cc3C(=O)N2C)O1 | inactive
10 | CCN(C[C@@H]1[C@@H](c2ccccc2)[C@H](CO)N1C(C)=O)C(=O)NC(C)C | inactive
11 | COc1cccc(-c2nn(-c3ccccc3)cc2CO)c1 | inactive
12 | COc1ccc(CCNC(=O)c2c(C)cc(=O)oc2C)cc1OC | inactive
13 | O=C(NC[C@H]1[C@@H](c2ccccc2)[C@@H](CO)N1CC1CCCC1)c1ccncc1 | inactive
14 | O=C(N/N=C/c1ccco1)c1cccc(N2CCCC2=O)c1 | inactive
